From PubChem BioAssay (NCATS)
Inconclusive results are not listed. Calls of active or inactive are those of the source. Calls follow the shape of the dose curve; as a rule, active = well fitted inhibition curve with a large enough effect; inconclusive = small, poorly fitted or top-dose-only effect; inactive = flat fitted curve, though single readings scatter.

Molecular target: Voltage-gated inwardly rectifying potassium channel KCNH2 (Homo sapiens) (UniProt Q12809)
Assay: qHTS Assay for Small Molecule Inhibitors of the Human hERG Channel Activity (AID 588834);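 also: lower thallium flux fluorescence means stronger hERG block; nearly all actives have a fitted effect of over 50% in size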; as to activity change, negative = inhibition: top concentration of the series differs between compounds
Settings: U2OS BacMam hERG, FluxOR thallium flux fluorescence; series mostly up to 46.1 µM; activity change, negative = inhibition: at the top concentration
How it was run: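 In hERG-transduced U2OS cells, dye-loaded for 1 hr at room temperature in dark, test compounds incubated 10 min at 37 °C before thallium stimulation. AC50 values derived by Hill modelling of concentration-response.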
% is scaled to controls: 0 for no effect and ±100 for the full control effect; potency is read from the fitted curve at half-maximal effect.

Chain of Voltage-gated inwardly rectifying potassium channel KCNH2 (Homo sapiens) (Q12809 whole entry, looked up): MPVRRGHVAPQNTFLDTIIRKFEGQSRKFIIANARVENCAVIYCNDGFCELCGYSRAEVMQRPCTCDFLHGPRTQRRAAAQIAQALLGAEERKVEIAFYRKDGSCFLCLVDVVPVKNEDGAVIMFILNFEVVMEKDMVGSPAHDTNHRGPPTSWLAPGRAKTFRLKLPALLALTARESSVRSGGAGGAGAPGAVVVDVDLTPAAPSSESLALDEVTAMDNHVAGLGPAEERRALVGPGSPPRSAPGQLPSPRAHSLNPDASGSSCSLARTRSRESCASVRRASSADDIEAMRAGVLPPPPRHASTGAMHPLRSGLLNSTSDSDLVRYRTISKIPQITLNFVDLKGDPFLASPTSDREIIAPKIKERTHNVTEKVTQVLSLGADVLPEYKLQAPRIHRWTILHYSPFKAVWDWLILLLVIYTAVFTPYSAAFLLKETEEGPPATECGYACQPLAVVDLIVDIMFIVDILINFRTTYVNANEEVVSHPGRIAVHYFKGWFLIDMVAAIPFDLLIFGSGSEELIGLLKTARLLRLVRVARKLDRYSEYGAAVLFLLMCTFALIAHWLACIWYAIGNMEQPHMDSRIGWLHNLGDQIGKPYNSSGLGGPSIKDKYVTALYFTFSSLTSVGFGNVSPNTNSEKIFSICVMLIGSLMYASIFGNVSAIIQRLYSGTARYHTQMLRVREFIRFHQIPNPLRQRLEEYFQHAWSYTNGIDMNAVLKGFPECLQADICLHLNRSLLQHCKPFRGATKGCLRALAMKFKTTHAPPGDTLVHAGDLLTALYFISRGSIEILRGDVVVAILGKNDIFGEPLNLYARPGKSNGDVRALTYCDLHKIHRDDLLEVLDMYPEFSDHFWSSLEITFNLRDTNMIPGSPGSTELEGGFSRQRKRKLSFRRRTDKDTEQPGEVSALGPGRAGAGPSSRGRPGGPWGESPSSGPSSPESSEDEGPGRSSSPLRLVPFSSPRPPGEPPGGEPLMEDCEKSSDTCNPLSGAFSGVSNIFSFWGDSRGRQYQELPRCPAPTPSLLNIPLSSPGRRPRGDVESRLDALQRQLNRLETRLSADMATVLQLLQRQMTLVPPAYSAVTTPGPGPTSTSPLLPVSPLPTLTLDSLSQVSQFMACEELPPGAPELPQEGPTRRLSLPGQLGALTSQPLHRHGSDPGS

SMILES	activity change, negative = inhibition	Potency
C[C@@H](N)[C@@H](O)c1ccccc1	2.11% [at 20.6 µM] (inactive)	–
CN1C[C@H](C(=O)N[C@]2(C)O[C@@]3(O)[C@@H]4CCCN4C(=O)[C@H](Cc4ccccc4)N3C2=O)C=C2c3cccc4[nH]cc(c34)C[C@H]21	–	12.6 µM (active)
O=C1OC(c2ccc(O)c(S(=O)(=O)O)c2)(c2ccc(O)c(S(=O)(=O)O)c2)c2c(Br)c(Br)c(Br)c(Br)c21	0.831% (inactive)	–
C[C@]12CC[C@@H]3c4ccc(OC(=O)N(CCCl)CCCl)cc4CC[C@H]3[C@@H]1CC[C@@H]2O	8.46% (inactive)	–
O=C1CN=C(c2ccccc2)c2cc([N+](=O)[O-])ccc2N1	-19.6% (inactive)	–
O=c1[nH]oc2c1CCNC2	–	inactive
CN1C(=O)CCS(=O)(=O)C1c1ccc(Cl)cc1 (stereo not given)	–	inactive
C[C@]12CCC(=O)C=C1CC[C@@H]1[C@@H]2CC[C@]2(C)C(=O)CC[C@@H]12	–	inactive
CC(C)c1c(CN(C)C(C)Cc2ccccc2)n(C)n(-c2ccccc2)c1=O (stereo not given)	-3.02% [at 20.6 µM] (inactive)	–
c1ccc2c(c1)sc1ccccc12	136% (inactive)	–
CCOC(=O)CC(SP(=S)(OC)OC)C(=O)OCC (stereo not given)	–	inactive
Nc1ccccc1	3.38% [at 92.2 µM] (inactive)	–
CN=C1CN(O)C(c2ccccc2)=c2cc(Cl)ccc2=N1	16.7% (inactive)	–
O=C(O)CCCc1ccc(N(CCCl)CCCl)cc1	–	inactive
O=C(N/N=C/c1ccc([N+](=O)[O-])o1)c1cc([N+](=O)[O-])cc([N+](=O)[O-])c1O	2.17% (inactive)	–
C[C@@H]1O[C@@H]1P(=O)(O)O	18.1% (inactive)	–
CCCC(C)(COC(N)=O)COC(N)=O	5.73% [at 92.2 µM] (inactive)	–
CC(C)(C)NCC(O)c1cc(Cl)c(N)c(C(F)(F)F)c1 (stereo not given)	-3.42% (inactive)	–
NC(=O)c1cc([N+](=O)[O-])cc([N+](=O)[O-])c1	1.15% (inactive)	–
Cc1nnc2n1-c1ccc(Cl)cc1C(c1ccccc1Cl)=NC2	-1.59% (inactive)	–
CC(C)=CC1C(C(=O)OCN2C(=O)C3=C(CCCC3)C2=O)C1(C)C (stereo not given)	–	20 µM (active)
NC(=O)CS(=O)C(c1ccccc1)c1ccccc1 (stereo not given)	1.41% (inactive)	–
O=C(O)/C=C\C(=O)O	9.57% [at 92.2 µM] (inactive)	–
Clc1ccc(C(c2ccc(Cl)cc2)C(Cl)(Cl)Cl)cc1	–	31.6 µM (active)
COc1cc(OC)c(OC)cc1C=O	2.81% [at 92.2 µM] (inactive)	–
CC(=O)OCC1=C(C(=O)O)N2C(=O)[C@@H](N)[C@H]2SC1	4.28% [at 20.6 µM] (inactive)	–
COc1ccc2c(c1)C13CCCC[C@@H]1C(C2)N(C)CC3 (stereo not given in full)	-14.8% (inactive)	–
COC(=O)C(c1ccccc1)C1CCCCN1 (stereo not given)	–	inactive
CN1C(=O)CC(=O)N(c2ccccc2)c2cc(Cl)ccc21	2.55% (inactive)	–
COc1cccc([C@@]2(O)CCCC[C@@H]2CN(C)C)c1	10.3% (inactive)	–
